Measured values as given in PubChem BioAssay AID2289 (National Center for Advancing Translational Sciences (NCATS), 2010).
Hit rate of the full screen: of about 340,000 compounds, about 3,300 (0.97%) were called active. About 9% were inconclusive and are not listed. Calls come from the whole dose curve; as a rule, active = well fitted inhibition curve with a large enough effect; inconclusive = small, poorly fitted or top-dose-only effect, or effect the other way; inactive = flat fitted curve, though single readings scatter. The list shows a part of the results.

assay: qHTS Assay for Modulators of miRNAs and/or Inhibitors of miR-21; conditions: HeLa miR-21-FLuc reporter, luciferase luminescence, 48 h; actives lower the signal; note: nearly all actives have a fitted effect of over 55% in size
Outline: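 Luminescence from a firefly luciferase reporter carrying a miR-21 binding site downstream, stably expressed under a CMV promoter in HeLa cells that make miR-21 endogenously, reports miRNA modulation after 48 h compound exposure up to approximately 40uM final.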
Potency is the fitted concentration of half-maximal effect.

Potency, active:
COc1ccc(-c2noc(-c3ccccc3Cl)n2)cc1OC 1.47 µM
CCCNc1ccc(C(=O)OCC)cc1[N+](=O)[O-] 16.5 µM
c1ccc2nc(SCc3cn4ccccc4n3)cnc2c1 9.27 µM
COc1cc2ccccc2cc1C(=O)Nc1ccccc1Cl 1.85 µM
COc1ccc2oc(C(=O)NC(C)(C)C)c(C)c2c1 3.69 µM
CCN(CC)N=Nc1[nH]nc2nc(C)cc(C)c12 16.5 µM
COc1ccccc1CN=C1Nc2ccccc2CS1 5.85 µM
COc1ccccc1NC(=O)c1ccc2[nH]c(C)c(C)c2c1 5.21 µM
O=S(=O)(Nc1ccc(-c2nc3cccnc3s2)cc1)c1cc(F)ccc1F 16.5 µM
C/C(=N\Nc1ccc(Cl)c(C(=O)O)c1)c1ccc2c(c1)OCO2 11.7 µM
COc1cc(NC(=O)c2cc(-c3cccc(OC)c3)n[nH]2)cc(OC)c1 3.29 µM
CSc1ccc(/C=N/Nc2cccc(C(=O)O)c2)cc1 0.147 µM
COc1cc2c(cc1OC)CN(c1ccc(F)cc1[N+](=O)[O-])CC2 13.1 µM
COc1ccccc1OCCCOc1ccc(C)cc1Br 14.7 µM
CCCOc1ccccc1/C=C(\C#N)C(=O)Nc1cccnc1 8.26 µM
Cc1cc(/C=C(\C#N)C(=O)Nc2ccccc2)c(C)n1-c1cccnc1 1.65 µM
COC(=O)c1ccc(COc2ccccc2/C=C(\C#N)C(=O)Nc2ccc(C)cc2)cc1 7.36 µM
COc1ccc(N=Nc2c(C)n[nH]c2C)cc1 10.4 µM
COc1ccc(N=Nc2c(C)[nH][nH]c2=O)cc1 10.4 µM
CCOC(=O)c1ccc2[nH]c3c(c2c1)CCCC3NC=O (stereo not drawn) 16.5 µM
O=C(Cc1ccc2c(c1)CCCC2)Nc1ccc2ccccc2c1 13.1 µM
O=C(Cc1ccccc1F)Nc1ccc(SC(F)F)cc1 2.07 µM
O=C(Cc1ccccc1F)Nc1ccc2c(c1)CCC2 3.29 µM
COc1ccc2c(c1OC)C(=O)OC2Nc1nc(-c2cc3cc(Br)ccc3oc2=O)cs1 (stereo not drawn) 5.85 µM
Cc1cc(C(=O)CSc2ncccn2)c(C)n1-c1cccc(F)c1 0.736 µM
COc1cc(O)c2c(=O)c3c(OC)c(O)ccc3oc2c1 13.1 µM
CCn1c(=N)n(CC(=O)c2ccc(Cl)c(Cl)c2)c2ccccc21 6.56 µM
COc1ccc(C(=O)Cn2c(=N)n(C)c3ccccc32)cc1 0.736 µM
CCOc1cc(C2NN=C(c3ccc(C)cc3)S2)ccc1O (stereo not drawn) 4.65 µM
COc1ccc(C2NN=C(c3ccc(C)cc3)S2)cc1 (stereo not drawn) 1.17 µM
N#C/C(=N\Nc1ccc(Br)cc1)C(=N)N1CCOCC1 7.36 µM
N#C/C(=N\Nc1ccc(Cl)cc1)C(=N)N1CCCCCC1 0.585 µM
Cc1ccc(N/N=C(\C#N)C(=N)N2CCCCC2)cc1 0.521 µM
CCN(CC)C(=N)/C(C#N)=N/Nc1ccc(C)cc1 3.29 µM
COc1ccc(N/N=C(\C#N)C(=N)N2CCCCC2)cc1 4.65 µM
N#C/C(=N\Nc1ccccc1F)C(=N)N1CCCCC1 1.65 µM
N#C/C(=N\Nc1ccccc1)C(=N)N1CCCCCC1 2.07 µM
Cc1ccc(N/N=C(\C#N)C(=N)N2CCOCC2)cc1 10.4 µM
CCN=c1scc(-c2ccco2)n1/N=C/c1ccc(O)cc1 4.14 µM
Fc1ccc(OCc2nc(-c3cccs3)no2)cc1 6.56 µM
c1ccc(OCc2nc(-c3cccs3)no2)cc1 13.1 µM
O=[N+]([O-])c1ccccc1OCc1nc(-c2cccs2)no1 2.61 µM
COc1cc(OC)cc(-c2nc3cc(C)ccc3o2)c1 1.65 µM
COc1ccc(-c2nc3cc([N+](=O)[O-])ccc3o2)cc1 0.293 µM
Cc1ccc2oc(-c3ccccc3)nc2c1 6.56 µM
O=c1c2cn[nH]c2[nH]c(=S)n1-c1ccccc1F 0.927 µM
c1ccc(-c2cc3nccc(-c4ccccn4)n3n2)cc1 3.69 µM
COc1ccc(-c2cnc3c(-c4ccc(F)cc4)cnn3c2N)cc1 0.521 µM
Nc1c(-c2ccc(Cl)cc2)cnc2c(-c3ccccc3)cnn12 0.414 µM
Nc1c(-c2cccs2)cnc2c(-c3ccc(F)cc3)cnn12 0.329 µM
Nc1c(-c2ccccc2)cnc2c(-c3ccccc3)cnn12 0.0927 µM
Nc1c(-c2ccc(Cl)cc2)cnc2c(-c3ccc(F)cc3)cnn12 0.585 µM
Nc1c(-c2ccccc2)cnc2cc(-c3ccccc3)nn12 0.414 µM
Nc1c(-c2ccc(Cl)cc2)nnn1-c1ccccc1 2.33 µM
Nc1c(-c2cccc(Cl)c2)cnc2c(-c3ccccc3)cnn12 1.65 µM
Nc1c(-c2ccc(Cl)cc2)cnn1-c1ccccc1 1.65 µM
CC(=O)Nc1cccc(NC(=O)c2ccc(COc3ccccc3)cc2)c1 1.47 µM
O=C(Nc1ccccc1F)c1ccc(OCc2ccccc2)cc1 5.21 µM
CCOC(=O)C(=O)N(Nc1ccc(C)cc1)c1ccc(C)cc1 9.27 µM
O=C(O)c1ccc(N=NNc2cccc([N+](=O)[O-])c2)cc1 5.85 µM
CCOC(=O)/C(N=Nc1ccc2c(c1)OCO2)=C(\C)O 4.65 µM
CC(=O)/C(N=Nc1ccc2c(c1)OCO2)=C(\C)O 6.56 µM
C/C(=N\NC(=O)COc1ccccc1)c1cccs1 14.7 µM
C/C(=N\NC(=O)COc1ccccc1[N+](=O)[O-])c1cccs1 5.21 µM
Cc1ccn(-c2cccc(-n3ccc(C)n3)n2)n1 2.61 µM
O=C(NCC1CCCO1)C(=O)c1c[nH]c2ccccc12 (stereo not drawn) 18.5 µM
O=C(NC1CCCCC1)C(=O)c1c[nH]c2ccccc12 4.14 µM
O=C(Nc1ccccc1)c1cc2n(n1)C(C(F)(F)F)CC(C1CC1)N2 (stereo not drawn) 6.56 µM
COc1cccc(Nc2ncnc3ccccc23)c1 2.33 µM
COc1cccc(Nc2ncnc3sc(C)cc23)c1 6.56 µM
COc1ccc(Nc2cc(Nc3cccc(OC)c3)ncn2)cc1 14.7 µM
COc1ccc(Nc2ncnc3sc(C)cc23)cc1 11.7 µM
COc1cccc(Nc2ncnc3sccc23)c1 7.36 µM
CSc1ccccc1-c1nc(-c2ccncc2)no1 1.85 µM
COc1ccc(-c2nc(-c3ccncc3)no2)cc1 0.464 µM
COc1ccc(-c2nc(-c3ccc(Br)cc3)no2)c(OC)c1 0.585 µM
Cc1ccc(-c2nc(-c3ccncc3)no2)cc1C 0.585 µM
CC(=O)c1ccc(N/C=C\C(=O)c2ccc(C)cc2)cc1 1.31 µM
O=C(Nc1ccc2c(c1)CCC2)c1cccc(F)c1 4.14 µM
Cc1ccc2nc3sc(C(=O)NCc4ccco4)c(N)c3cc2c1 0.521 µM
COC(=O)CSc1nc2cc(OC)ccc2cc1C#N 0.233 µM
Cc1c(C(=O)OC(C)C)sc(N)c1C(=O)OC(C)C 6.56 µM
O=C(Cc1cccs1)N/N=C/C=C/c1ccccc1[N+](=O)[O-] 6.56 µM
CN(C)c1ccc(/C=C(/C#N)C(=O)NCc2ccccc2)o1 14.7 µM
O=[N+]([O-])c1ccccc1COc1ccc(Cl)c2cccnc12 0.293 µM
COc1ccc2c(c1)CCC/C2=N\NC(=O)c1ccoc1C 2.93 µM
COc1cc(C)ccc1OCCOc1ccccc1Cl 14.7 µM
O=C(CCCC(=O)c1ccc(F)cc1)c1ccc(F)cc1 3.29 µM
O=C(NC(=S)Nc1nc2ccccc2s1)c1ccco1 1.17 µM
c1ccc(C2=NN(c3ccccc3)CC2)cc1 5.21 µM
Cc1cccc(C)c1NC(=O)c1c[nH]c2ccccc12 3.69 µM
O=C(O)c1cc(N/N=C/c2c(O)ccc3ccccc23)ccc1Cl 2.07 µM
CN(C(=O)c1ccco1)c1nnc(C23CC4CC(CC(C4)C2)C3)s1 8.26 µM
NC(=O)c1sc2nc(-c3ccccc3)ccc2c1N 1.85 µM
O=C(/C=C\c1ccco1)c1ccc(NC(=O)c2ccco2)cc1 13.1 µM
CCOC(=O)c1c(C)[nH]c(N=Nc2ccccc2)c1C 7.36 µM
CCOC(=O)/C(C#N)=C/Nc1ccccc1OC 5.21 µM
Cc1nnc(OCc2nc3ccccc3n2C)c2ccccc12 16.5 µM
COC(=O)c1sc(-c2cccs2)cc1N 8.26 µM
COc1ccc(-c2nc(C#N)c(NC(C)C)o2)cc1 6.56 µM
CCCC(=O)OCC(=O)Nc1ccc(N=Nc2ccccc2)cc1 3.69 µM
CCc1ccc(C(=O)N/N=C(\C)c2ccncc2)s1 20.7 µM
Cc1cc(C=C2C(=O)c3ccccc3C2=O)c(C)n1C 18.5 µM
O=C(/C=C/c1ccc(-c2cccc([N+](=O)[O-])c2)o1)N1CCOCC1 7.36 µM
CCOC(=O)c1ccccc1N/C=C/C(=O)c1cccs1 9.27 µM
CN(c1ccccc1)c1ccc(/C=N/N2CCOCC2)cc1 1.47 µM
CCc1nc(NC(C)(C)C)c2cnn(-c3ccccc3)c2n1 7.36 µM
O=C(CNC(=O)c1ccco1)Nc1ccc(Br)cc1 11.7 µM
